Rows were chosen to be rich in hits. Some 3.9% of all compounds tested hit in one or more screens of this group.
Tb PFK inh: inhibitors of T. brucei phosphofructokinase; AID 485367; O15648; Potency, µM (titrated, usually from 57.5 µM), for inactives: at the highest dose activity, negative = inhibition, most hits filed as inhibitors; T. brucei PFK, ADP-Glo luminescence; 330,000 tested, 0.17% active;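 also: 0% = uninhibited 1x PFK enzyme wells and -100% = no-enzyme wells; nearly all actives have a fitted effect of over 60% in size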
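ADP-Glo luminescence quantified ADP after 45 min at room temperature, with 1.25 nM T. brucei PFK, 0.1 mM ATP and 0.5 mM fructose-6-phosphate in pH 8.0 TEA buffer. qHTS titrations up to 57 µM; curves classified by quality.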
BRCA1 expr act: activators of BRCA1 expression | MCF7-BRCA1-FFLuc reporter, luminescence, 48 h; response scale: scaled: vehicle 0%, 10 µM genistein 100% | Potency, µM (highest dose often 46.1 µM), without a hit: at the highest dose activation, most hits filed as activators | 380,000 tested, 1.1% active | AID 624202; also: nearly all actives have a fitted effect of over 80% in size
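MCF7 cells carrying a BRCA1-firefly luciferase reporter (2000 cells/well, phenol-red free MEM) were attached for 2 h at 37 °C, then given compounds for 48 h. Luminescence was read 15 min after luciferase reagent; activity normalized to genistein (10 microM) and DMSO.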
VDR inhibitor: vitamin D3 receptor (human) inhibition; P11473; VDR-SRC2-3 peptide fluorescence polarization, 2 h; Potency, µM, without a hit: max response, negative = inhibition, most hits filed as inhibitors; 400,000 tested, 0.93% active; also: % is scaled to controls: 0 for no effect and ±100 for the full control effect
Target sequence (P11473 whole entry, looked up): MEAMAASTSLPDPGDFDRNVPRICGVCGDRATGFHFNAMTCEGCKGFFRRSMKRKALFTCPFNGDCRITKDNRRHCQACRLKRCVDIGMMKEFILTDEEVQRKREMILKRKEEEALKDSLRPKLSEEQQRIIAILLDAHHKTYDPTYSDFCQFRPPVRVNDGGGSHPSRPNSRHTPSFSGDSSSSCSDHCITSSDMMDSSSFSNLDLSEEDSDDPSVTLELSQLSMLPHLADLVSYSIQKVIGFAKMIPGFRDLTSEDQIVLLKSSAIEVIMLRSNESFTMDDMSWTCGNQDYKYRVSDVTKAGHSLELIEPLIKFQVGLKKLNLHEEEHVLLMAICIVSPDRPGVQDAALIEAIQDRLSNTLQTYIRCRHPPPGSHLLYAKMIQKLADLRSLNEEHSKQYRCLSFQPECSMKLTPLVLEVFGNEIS
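FP read-out; VDR + SRC2-3 coactivator peptide; 23 nl compound by pintool; 2 h RT incubation; reagents held at 4 deg C, protected from light.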
PLK1 PBD block: PLK1 (human) polo-box domain binding inhibition; Potency, µM, inactives show max response, negative = inhibition, hits mostly inhibitors; P53350; 360,000 tested, 2.8% active; Plk1 PBD binding of FITC phosphopeptide, fluorescence polarization; also: series mostly up to about 57 µM; % is scaled to controls: 0 for no effect and ±100 for the full control effect; nearly all actives have a fitted effect of over 65% in size
Starred values were filed as active, the others as inactive; ? = inconclusive; . = no result given; ! = a repeat was not active. Calls follow the shape of the dose curve; as a rule, active = well fitted curve in the direction sought with a large enough effect; inconclusive = small, poorly fitted or top-dose-only effect, or another doubt; inactive = no such curve, though single readings can be large; an effect the other way counts as inactive or inconclusive. Potency is read from the fitted curve at half-maximal effect.

SMILES | Tb PFK inh | BRCA1 expr act | VDR inhibitor | PLK1 PBD block
O=C(CN1C(=O)CC(c2ccco2)Sc2ccccc21)Nc1ccccc1F (centres undefined) | 3% | 0% | 79µM* | -22%
Cc1[nH]c(-c2ccccn2)nc(=S)c1Cl | -10% | 16% | -3% | 30µM*
NC(CO)C(=O)NNCc1ccc(O)c(O)c1O (centres undefined) | -16% | 4% | 45µM*! | 6.7µM*
O=C(O)C1CC(=O)N(Cc2ccc(F)cc2)C1 (centres undefined) | 1% | -11% | -12% | 27µM*
O=c1ccccn1Cc1c(F)cccc1Cl | 3% | -6% | -21% | 3.4µM*
Cc1nn(-c2ccccc2)c(Cl)c1/C=N/NC(=O)c1ccc(CNc2ccccc2)o1 | 0% | 0% | -15% | -1%
Cn1nc(C(=O)Nc2nc(-c3ccccn3)cs2)c2ccccc2c1=O | 0% | -65% | ? | 13µM*
Cc1cc(NC(=O)Nc2ccc(C)c(C)c2)no1 | -1% | 7.9µM* | 0% | 7%
CCN(CC)C(=O)c1ncn2c1c(=O)[nH]c1ccccc12 | . | -12% | . | -1%
C=CCN=c1sc(C(=O)OC)cc(=O)n1CC=C | -3% | -1% | ? | 30µM*
CCOc1ccc(C(O)(CCC(C)C)C(CN2CCOCC2)c2ccccc2)cc1 (centres undefined) | 3% | -71% | -2% | -5%
CSc1ccccc1C(=O)Nc1ccc2c(c1)CCC2 | 0% | 11µM* | -12% | -15%
CCCCn1nnnc1NCc1cccnc1 | -24% | 34% | -26% | 3µM*
Cc1ccccc1S(=O)(=O)N1[C@@H](c2ccccc2)C(C(=O)O)=CC[C@H]1c1ccc(Cl)cc1 | 0% | -3% | ? | ?
S=c1[nH]c2ccccc2s1 | . | . | 35µM* | .
Cc1ccc(OCC(=O)Nc2ccc(OCc3cc(=O)n4ccsc4n3)cc2)cc1 | . | 10% | -1% | .
Cc1cc(C)c(NC(=O)c2cc(S(=O)(=O)N3CCOCC3)ccc2F)c(C)c1 | -4% | 2% | ? | 11µM*
NC(=O)n1c(O)c(C(=O)c2cccs2)c2cc(Cl)ccc21 | . | . | 45µM* | .
CCC1Oc2ccccc2N(CC(=O)NCc2ccc(C)cc2)C1=O (centres undefined) | . | . | 13% | .
CCOC(=O)c1sc(N)nc1C(F)(F)F | . | -47% | -14% | 27µM*
CCN(CCCNC(=O)c1nn(-c2ccc(C)cc2)c(=O)c2c1c1ccccc1n2C)c1cccc(C)c1 | . | . | -21% | .
C(=C\c1ccnc2ccccc12)/c1ccc(-[n+]2cc[n+](-c3ccc(/C=C/c4ccnc5ccccc45)cc3)cc2)cc1 | . | -37% | . | .
CCN(CC)S(=O)(=O)c1cc(NC(=O)NCCCl)ccc1C | 0% | -6% | -13% | -5%
COc1cccc(Cn2c3ccc(NC(=O)CCc4ccc(F)cc4)cc3c(=O)n2C)c1 | . | -14% | . | -2%
COc1ccc(C(=O)NNc2ccccc2)cc1 | -15% | 20% | 2% | 2%
SMILES | Tb PFK inh | BRCA1 expr act | VDR inhibitor | PLK1 PBD block
Cc1cc(C)c(SSc2nnnn2-c2ccccc2)c(C)c1 | . | -22% | . | 3µM*
CCOc1ccc(-c2c(C)nn3c(C)c(C(=O)NCC(C)c4ccccc4)cnc23)cc1OCC (centres undefined) | . | . | 4% | .
O=Cc1c(Sc2ccccc2)nc2ccccn2c1=O | 7% | -65% | -30% | 3.4µM*
Cc1ccc(NC(=O)NC2CCCCC2)cc1Cl | 12% | 5µM* | -6% | -3%
O=C(c1cc(COc2ccc(F)cc2F)on1)N1CCSCC1 | 0% | 7.9µM* | 1% | 0%
CCOC(=O)N1CCC(NC(=O)CS(=O)(=O)Cc2nc(-c3ccc(OC)cc3)oc2C)CC1 | 1% | 21% | ? | 21µM*
Cc1ccc(NC(=O)c2cccc(C(=O)Nc3ccc(C)cc3C(=O)O)c2)c(C(=O)O)c1 | 4% | 1% | -3% | 21µM*
CC(C)N(C)C1=CC(=O)C(N(C)C(C)C)=CC1=O | . | 82% | -21% | -12%
CN1CCN(C(=O)c2ccc(COc3ccc(C(C)(C)C)cc3)o2)CC1 | -1% | 3.5µM* | 3% | -2%
COC(=O)c1cc(C#N)c(NCc2ccccc2)nc1C | -3% | 14% | ? | 3.4µM*
COC(=O)/C=C1\SC(=Nc2ccccc2)NC1=O | 1% | -19% | ? | -6%
CC1(C(=O)Nc2cccc3c2CCCC3)CCN1C(=O)c1cccc(F)c1 (centres undefined) | . | -7% | . | -1%
CN(C)c1cc2c3ccccc3ccc2c2ccccc12 | . | 0% | . | .
O=[N+]([O-])c1cc(Br)c(O)c(/C=N/Nc2nnnn2-c2cccc3ccccc23)c1 | 3% | -18% | ? | 13µM*
COCC(C)NC(=O)c1cc2c(=O)n3cccc(C)c3nc2s1 (centres undefined) | . | . | -2% | .
CCOc1cccc(Nc2ccc([N+](=O)[O-])cn2)c1 | -3% | 74% | 7% | -22%
C[C@@H]1CN([C@@H](C)CO)C(=O)c2cc(Br)cnc2O[C@H]1CN(C)C(=O)Cc1ccccn1 | . | 17% | . | -2%
CC1CCc2c(sc(/N=C/N(C)C)c2C#N)C1 (centres undefined) | -2% | 13µM* | -19% | -4%
CC(C)(C)C(=O)N(Cc1nc2ccccc2c(=O)[nH]1)Cc1cccs1 | -2% | -3% | 5% | 0%
CCc1ccc(NC(=O)CSc2nnc(-c3ccccc3)n2C)cc1 | . | 8% | . | .
COC(=O)[C@@]1(Cc2ccc(OC)cc2)[C@@H]2C(=CC(=O)[C@H]2CC(=O)C(=O)N(C)C)CN1C(=O)c1ccccc1 | 25% | -53% | 79µM* | -14%
COc1ccc(S(=O)(=O)N2CCN(Cc3ccc(Cl)cc3)CC2)cc1 | -11% | -66% | 10% | -1%
CC(C)C[C@@H](CC(=O)N[C@H](CC(=O)N[C@@H]1CCNC[C@H]1C(=O)N[C@H](CC(=O)N[C@@H](CCC(=O)O)CC(=O)O)Cc1ccccc1)C(C)C)NC(=O)[C@@H]1CNCC[C@H]1N | . | . | 9% | .
CC(C)C1=Nc2cccc3cccc(c23)N1 | -1% | -12% | 5% | 9.5µM*
Cc1ccc(-c2noc(CN(C(=O)COc3cc(C)cc(C)c3C)C(C)C)n2)cc1 | . | -4% | -11% | .
SMILES | Tb PFK inh | BRCA1 expr act | VDR inhibitor | PLK1 PBD block
Cn1cnc([N+](=O)[O-])c1S(=O)(=O)c1ccc(Cl)cc1 | -7% | -58% | 50µM* | ?
Cc1cc(N2C(=O)C=CC2=O)c([N+](=O)[O-])cc1C | ? | -33% | 32µM* | 6µM*
COc1ccccc1Nc1nn2c(=O)c3ccc(C(=O)NCCc4ccccc4)cc3nc2s1 | . | . | 10% | .
C[C@@H]1CN([C@@H](C)CO)C(=O)CCCn2cc(nn2)CO[C@H]1CN(C)S(=O)(=O)c1ccc(C#N)cc1 | . | 9% | . | -12%
CSCc1ccc(C(=O)NCCSc2ccc(Br)cc2)cc1 | -3% | ? | -11% | -24%
Cc1cnc(NC(=O)CSc2nnc(-c3ccccc3)o2)s1 | 3% | 4µM* | 8% | 2%

Screening results as filed in PubChem BioAssay.
